Shown are actives, neighbours in structure and some others; about 2.7% of the full set was active somewhere.
HIF-2a inh: inhibitors of HIF-2a; 786-0 RCC cells HIF-2a reporter, luciferase luminescence, overnight; inhibition, % at 18.8 µM; 360,000 compounds, 0.72% hits;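 active = inhibition of the luminescence signal of 40% or more relative to plate controls, in a single-dose primary screen at 18.75 µM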
KKLEB tox: counter-screen for CF NF-kB inhibitors: cytotoxicity; 360,000 compounds, 0.36% hits; KKLEB CF airway cells viability, ATPlite luminescence, overnight; stronger effect = lower value; cells stimulated with P. aeruginosa culture filtrate; activity change (cytotoxicity), % at 5 µM;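 active = corrected activity change at or below -50% at 5 µM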
Peg3 prom inh: reduces Peg3 promoter-driven luciferase expression in HeLa; AID 588405; HeLa PEG-Prom luciferase reporter, luminescence, overnight; inhibition, % at 20 µM; 360,000 compounds, 1.7% hits;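 active = inhibition of at least 50% at 20 µM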
Shn3 inh set2: inhibitors of Schnurri-3 3'UTR reporter in osteoblasts; 360,000 compounds, 0.52% hits; Clone20 osteoblast Shn3 3'UTR firefly luciferase, 24 h; inhibition, % at 12.5 µM;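 active = mean inhibition of at least 75% with every replicate also reaching 75%; inconclusive = mean inhibition at least 75% but some replicate below; inactive = mean inhibition below 75%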
CF NFkB block: cystic fibrosis NF-kB activation inhibition; KKLEB NF-kB-GFP reporter, PAF-induced, GFP fluorescence overnight; inhibition, % at 5 µM; 360,000 compounds, 0.86% hits;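 active = at least 50% inhibition at 5 µM, scaled per plate between neutral and stimulator controls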;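 also: PAF is a Pseudomonas aeruginosa culture filtrate used as stimulus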
MITF TRPM1 inh: MITF TRPM1 promoter inhibition in SK-MEL-5 cells; 330,000 compounds, 0.83% hits; AID 488899; inhibition, % at 12.5 µM; SK-MEL-5 TRPM1 promoter luciferase, 24 h;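 active = mean inhibition across replicates of 60% or more, whatever share of single replicates reaches that level; inconclusive = some that reach 60%, reason not given; inactive = mean inhibition across replicates below 60%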
Mdm2-MdmX confirm: Mdm2/MdmX (human) interaction inhibition, confirmed. AID 504601. shares compounds with HIF-2a inh. inhibition, % at 8 µM. SaOS-2 split-luciferase Mdm2/MdmX complementation, luminescence. 740 compounds, 99% hits;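 active = mean inhibition of the luminescence signal across two replicates at or above 26 percent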
Target sequence (O15151 whole entry, looked up): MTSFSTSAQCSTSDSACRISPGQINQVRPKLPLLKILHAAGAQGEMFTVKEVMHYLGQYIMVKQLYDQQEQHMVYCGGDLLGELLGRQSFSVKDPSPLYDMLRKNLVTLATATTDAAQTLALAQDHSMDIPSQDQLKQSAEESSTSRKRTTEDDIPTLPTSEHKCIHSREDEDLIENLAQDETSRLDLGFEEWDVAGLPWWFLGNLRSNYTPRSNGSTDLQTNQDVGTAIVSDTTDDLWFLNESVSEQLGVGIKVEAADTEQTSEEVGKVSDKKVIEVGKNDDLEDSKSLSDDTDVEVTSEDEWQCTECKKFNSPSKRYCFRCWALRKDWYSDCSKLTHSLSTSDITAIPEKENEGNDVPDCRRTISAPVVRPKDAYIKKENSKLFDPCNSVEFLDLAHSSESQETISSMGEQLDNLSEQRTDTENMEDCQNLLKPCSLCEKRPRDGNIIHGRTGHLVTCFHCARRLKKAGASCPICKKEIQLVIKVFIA
Target sequence (Q00987 whole entry, looked up): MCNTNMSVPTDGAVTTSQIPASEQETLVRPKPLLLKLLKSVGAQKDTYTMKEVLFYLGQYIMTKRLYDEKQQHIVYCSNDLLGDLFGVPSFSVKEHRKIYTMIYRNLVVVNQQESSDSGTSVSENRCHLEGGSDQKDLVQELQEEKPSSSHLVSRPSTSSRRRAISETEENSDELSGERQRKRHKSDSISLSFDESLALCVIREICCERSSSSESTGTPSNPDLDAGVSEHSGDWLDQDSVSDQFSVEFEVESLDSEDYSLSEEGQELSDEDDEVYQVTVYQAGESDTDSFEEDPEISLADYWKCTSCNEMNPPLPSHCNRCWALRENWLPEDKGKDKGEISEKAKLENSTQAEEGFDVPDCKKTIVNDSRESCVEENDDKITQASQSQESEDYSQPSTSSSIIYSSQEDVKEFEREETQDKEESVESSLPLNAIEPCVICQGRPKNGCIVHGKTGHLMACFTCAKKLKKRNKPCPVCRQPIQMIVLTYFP
HIF-2a conf: confirmation of HIF-2a inhibitors | AID 651580 | 786-0 RCC cells, HIF-2a luciferase reporter luminescence, overnight | 1,800 compounds, 56% hits | shares compounds with HIF-2a inh | inhibition, % at 18.8 µM;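 active = mean inhibition across four replicates of at least 40 percent at the single tested concentration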
HIF-1a counter: inhibits HIF-1a reporter, a counter-screen for HIF-2a inhibitors. inhibition, % at 18.8 µM. shares compounds with HIF-2a inh. 1,800 compounds, 72% hits. MiaPaCa-2 HIF-1a luciferase reporter, desferoxamine, overnight. AID 651589;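 active = mean inhibition of the reporter signal across four replicates at the single tested dose of 50% or more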
Large screens that a line does not name were inactive (follow-up assays come after a bar, where shown).

COc1ccc(C(=O)Nc2ccc(N3CCN(C(=O)C(C)C)CC3)cc2)cc1[N+](=O)[O-]	none
CC(NC(=O)CCc1nnc(-c2ccc(-c3ccccc3)cc2)o1)c1nccs1 (centres undefined)	HIF-2a inh 40.1 | HIF-2a conf 51.2 | HIF-1a counter inactive
COc1ccc(-c2cc(C(F)(F)F)nc(SCC(=O)N3CCOCC3)n2)cc1OC	none
Cc1c(C)c2ccc(OCc3ccc(C(=O)O)o3)c(C)c2oc1=O	HIF-2a inh 49.9 | HIF-2a conf inactive | HIF-1a counter inactive
COc1cc(/C=C(/C(=O)c2cccs2)c2nc3ccccc3[nH]2)ccc1O	HIF-2a inh 68, Peg3 prom inh 103 | HIF-2a conf inactive | HIF-1a counter 104
CCN1CCN(CCCNC(=O)c2ccc(/C=C3/Sc4ccccc4N(Cc4ccccc4F)C3=O)cc2)CC1	HIF-2a inh 91, Peg3 prom inh 59 | HIF-2a conf inactive | HIF-1a counter 102
O=C(O)c1ccc(N/N=C/c2c[nH]c3ccccc23)cc1	HIF-2a inh 51.5, Peg3 prom inh 67.2 | HIF-2a conf 78.2 | HIF-1a counter 59.9
COc1cc(C=C2C(=O)C=CC2=O)ccc1O	HIF-2a inh 84 (no result: KKLEB tox, Peg3 prom inh, Shn3 inh set2, CF NFkB block, MITF TRPM1 inh) | HIF-2a conf 99 | HIF-1a counter 95
Cc1cn([C@H]2C[C@H](O)[C@@H](/C=C/C(=O)NCc3ccco3)O2)c(=O)[nH]c1=O	none (no result: MITF TRPM1 inh)
CN(C)c1ccc(C(=S)NCc2ccco2)cc1	HIF-2a inh 52.0 | HIF-2a conf inactive | HIF-1a counter inactive
CC(C)(C)N(Cc1ccccc1)C(=O)CCc1ccccc1	none
CC(C)(C)c1cc(C(c2cccnc2)N2CCN(CCO)CC2)cc(C(C)(C)C)c1O (centres undefined)	HIF-2a inh 89, Peg3 prom inh 104, Shn3 inh set2 97, MITF TRPM1 inh 79 | Mdm2-MdmX confirm 103 | HIF-2a conf 80 | HIF-1a counter 75
O=C(CSc1nc2cc(Cl)ccc2s1)N1CCN(C(=O)c2ccco2)CC1	none
O=C(CCc1nc2ccccc2c(=O)[nH]1)N1CCN(S(=O)(=O)c2ccccc2Br)CC1	HIF-2a inh 47.6 | HIF-2a conf inactive | HIF-1a counter 89.3
CC(C)(C)C(=O)Cn1ncc(Cl)c(Cl)c1=O	HIF-2a inh 95, Peg3 prom inh 104, MITF TRPM1 inh 91 | HIF-2a conf inactive | HIF-1a counter 106
Cc1ccc(C(=O)CCC(=O)Nc2ccccc2C)c(C)c1	none
O=C(N[C@@H](Cc1ccccc1)C(=O)N1CCC2(CC1)NCCc1[nH]cnc12)c1cccc(F)c1	none
CCOC(=O)c1c(N)n(-c2ccc(N)cc2)c2nc3ccccc3nc12	none
CCOc1ccccc1NC(=O)c1nc(S(=O)(=O)Cc2cccc(C)c2)ncc1Cl	HIF-2a inh 90.2, KKLEB tox -102.2, Peg3 prom inh 106.2, Shn3 inh set2 97.6, CF NFkB block 87.0, MITF TRPM1 inh 93.4 | Mdm2-MdmX confirm 102.5 | HIF-2a conf 85.9 | HIF-1a counter 103.2
CCOC(=O)C1=C(C)N=c2sc(=Cc3cc(Cl)c(OCC(=O)O)c(Cl)c3)c(=O)n2C1c1cccc(OC)c1 (centres undefined)	HIF-2a inh 44 (no result: MITF TRPM1 inh) | HIF-2a conf 46 | HIF-1a counter inactive
Cc1cccc(-c2ccc3[nH]c4c(c3c2)CCN2C[C@@H]([C@H](C)OC(=O)Nc3ccccc3C)[C@@H](N(C)C(=O)Nc3ccccc3C)C[C@@H]42)c1	HIF-2a inh 56 (no result: MITF TRPM1 inh) | HIF-2a conf inactive | HIF-1a counter 83
COc1ccc(NC(=O)CCS(=O)(=O)c2ccccc2Cl)cc1S(=O)(=O)Nc1ccc(Cl)cc1	HIF-2a inh 44 | HIF-2a conf inactive | HIF-1a counter 68
COc1ccc(CC(=O)NNc2ncnc3c2cnn3Cc2ccccc2)cc1OC	none
Cc1cc(C)cc(OCC(=O)NCC2CCCO2)c1 (centres undefined)	HIF-2a inh 52 | HIF-2a conf 69 | HIF-1a counter 70
Cc1ccc(S(=O)(=O)N2CCOCC2)cc1NC(=O)c1cc(-c2ccccn2)nc2ccccc12	HIF-2a inh 95.2, Peg3 prom inh 90.4 | HIF-2a conf inactive | HIF-1a counter inactive
COc1ccccc1OCCC(=O)OCC(=O)NCc1ccc(Cl)cc1	none
CCCC(=O)OCCNc1cc(Sc2nc3ccccc3[nH]2)c2nonc2c1[N+](=O)[O-]	HIF-2a inh 93.7, KKLEB tox -65.8, Peg3 prom inh 109.3, Shn3 inh set2 93.0, CF NFkB block 92.3 | Mdm2-MdmX confirm 103.2 | HIF-2a conf 69.2 | HIF-1a counter 74.1
O=S(=O)(NCc1nnnn1-c1ccc(F)cc1)c1ccc(F)cc1	none (no result: MITF TRPM1 inh)
Cc1ccccc1C(=O)Nc1ccnn1C1CCN(C(=O)c2ccoc2)CC1	none
CCNC(=O)NC(=O)COC(=O)CCCSc1nc2ccccc2s1	HIF-2a inh 60.3 | HIF-2a conf 85.6 | HIF-1a counter 59.9
CSc1ccccc1OCc1cc(C(=O)NCC(C)Oc2cccnc2)no1 (centres undefined)	none (no result: MITF TRPM1 inh)
Cc1ccc(C#N)c(SCc2nnc(-c3ccc(Cl)cc3)o2)n1	HIF-2a inh 45.8 | HIF-2a conf 59.3 | HIF-1a counter 80.2
CN(C)c1ccc(NC(=O)CN2CCc3ccccc3C2)cc1	none
O=C(N/N=C/c1cc(Cl)cc([N+](=O)[O-])c1O)c1ccc2c(c1)OCO2	none
O=C(Nc1ccc(N2CCN(C(=O)c3ccccc3)CC2)cc1)c1ccc([N+](=O)[O-])o1	HIF-2a inh 90, KKLEB tox -72, Peg3 prom inh 103, CF NFkB block 84, MITF TRPM1 inh 91 | HIF-2a conf 88 | HIF-1a counter 105
COc1ccccc1C1CCN(Cc2ccc(Cl)c(Cl)c2)CC1	none
c1cc2cc(CNc3nc(NCC4CC4)nc4ccsc34)ccc2o1	none (no result: MITF TRPM1 inh)
Cc1cc(C)nc(N/N=C/c2ccccc2OCc2ccc(Br)cc2)n1	none
O=S1(=O)C=C(Sc2nc3cc(Cl)ccc3o2)c2ccccc21	KKLEB tox -100.3, Peg3 prom inh 101.6, Shn3 inh set2 99.9, CF NFkB block 88.0, MITF TRPM1 inh 68.4 | Mdm2-MdmX confirm 103.2
CC(CCC(=O)NN)C1CCC2C3CCC4CC(O)CCC4(C)C3CCC12C (centres undefined)	none
CC(C)(C)C1C/C(=C/c2ccccn2)C(=O)/C(=C/c2ccccn2)C1 (centres undefined)	HIF-2a inh 95.8, KKLEB tox -52.9, Peg3 prom inh 102.3, Shn3 inh set2 94.9, CF NFkB block 88.7, MITF TRPM1 inh 101.7 | Mdm2-MdmX confirm 103.0
CCOC(=O)CS(=O)(=O)c1nc(-c2ccc(F)cc2)cc(C(F)(F)F)n1	HIF-2a inh 93.4, Peg3 prom inh 100.2, Shn3 inh set2 96.7, CF NFkB block 85.0, MITF TRPM1 inh 99.4 | Mdm2-MdmX confirm 99.5

Compound activity from PubChem.
